# From PubChem
# Shown are actives, neighbours in structure and some others; about 5.9% of the full set was active somewhere.
# HSP90 refold inh: blocks HSP90-mediated luciferase refolding in reticulocyte lysate; Rabbit reticulocyte lysate, luciferase refolding luminescence, 3 h; AID 1789; inhibition, % at 5.6 µM; actives 0.91% (n = 290,000);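 active = inhibition above the screen-wide mean plus 3 SD, computed separately per campaign, cut at about 16% in these data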;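 also: inhibitors lower the luminescence because luciferase stays unfolded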
# HSF-1 act: increases HSF-1 driven luciferase reporter signal; actives 1.7% (n = 300,000); activation, % at 9 µM; NIH3T3-HGL HSF-1 luciferase reporter, MG132, 8 h; 100% = twice DMSO control signal;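 active = mean replicate activation of at least 50% with a set share of replicates each reaching 50%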
# AHR act: activators of human aryl hydrocarbon receptor; actives 2.5% (n = 320,000); AHR-responsive luciferase reporter cells, luminescence; activation, % at 5 µM; P35869; in the data active = activation above about 47%
# Target sequence (P35869 whole entry, looked up): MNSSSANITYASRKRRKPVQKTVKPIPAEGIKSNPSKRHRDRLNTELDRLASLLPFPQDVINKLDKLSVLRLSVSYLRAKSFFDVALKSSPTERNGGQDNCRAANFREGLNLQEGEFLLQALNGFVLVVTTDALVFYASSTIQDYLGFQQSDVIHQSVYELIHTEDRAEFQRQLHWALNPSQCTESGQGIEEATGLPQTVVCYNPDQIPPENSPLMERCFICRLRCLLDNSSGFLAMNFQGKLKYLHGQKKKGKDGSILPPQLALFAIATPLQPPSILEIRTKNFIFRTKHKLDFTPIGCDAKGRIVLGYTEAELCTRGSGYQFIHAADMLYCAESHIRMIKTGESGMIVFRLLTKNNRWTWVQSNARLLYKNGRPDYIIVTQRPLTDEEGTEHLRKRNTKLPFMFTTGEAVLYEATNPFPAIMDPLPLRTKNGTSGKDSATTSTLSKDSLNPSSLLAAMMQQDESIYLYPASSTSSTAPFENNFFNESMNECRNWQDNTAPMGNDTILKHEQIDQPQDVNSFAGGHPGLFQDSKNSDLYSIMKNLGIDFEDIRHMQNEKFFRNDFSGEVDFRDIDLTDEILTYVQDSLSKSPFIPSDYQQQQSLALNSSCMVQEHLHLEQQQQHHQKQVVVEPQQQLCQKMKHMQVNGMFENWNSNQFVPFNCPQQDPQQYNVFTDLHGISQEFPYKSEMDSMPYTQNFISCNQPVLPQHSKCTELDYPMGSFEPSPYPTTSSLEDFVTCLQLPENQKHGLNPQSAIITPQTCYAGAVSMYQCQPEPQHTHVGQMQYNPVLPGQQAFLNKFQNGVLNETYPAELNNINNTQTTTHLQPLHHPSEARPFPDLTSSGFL
# FXN GAA850 act: increases GAA850 frataxin promoter reporter activity | HEK293 lucGAA850 FXN promoter luciferase reporter, 24 h; percent of 10 µM SAHA response | activation, % at 6 µM | actives 0.56% (n = 360,000);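 active = activation above the average of all compounds screened plus 3 SD, cutoff fixed separately per campaign, cut at about 7.5% in these data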
# HSF1 inhib: HSF1 inhibition; NIH3T3-HGL HSE-luciferase, MG132-induced, luminescence 8 h; stronger effect = lower value; activity change, negative = inhibition, % at 7.5 µM (by protocol); actives 0.77% (n = 300,000); AID 2098;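 active = more than half of replicate wells show activity change below -50%, luminescence cut by over half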;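 also: luciferase reports HSF-1 transcriptional activity via heat shock element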
# NR0B1 inh: inhibitors of human orphan nuclear receptor DAX1 (NR0B1) | P51843 | HEK293 Gal4-DAX1 luciferase reporter, luminescence | inhibition, % at 6.75 µM | actives 0.99% (n = 340,000) | AID 504766;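 active = inhibition above the mean over all tested compounds plus 3 SD, cut at about 4.2% in these data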;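 also: inhibition shows as a rise in luminescence from relieved DAX1 repression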
# Numbers stand for hits; 0 = inactive; - = not tested or not shown.
SMILES,HSP90 refold inh,HSF-1 act,AHR act,FXN GAA850 act,HSF1 inhib,NR0B1 inh
Cc1ccc(C(=O)Nc2cccnc2)cc1S(=O)(=O)N1CCCC1,0,0,54,0,0,0
CCOc1ccc(-c2nc(CSCC(=O)NC3CC3)c(C)o2)cc1,0,0,0,0,-84.5,0
COc1ccc(C)cc1Nc1nc(N)c2cc(OC)c(OC)cc2n1,0,0,62,0,0,0
Cc1ccnc(NC(c2ccsc2)c2ccc3ccc(C)nc3c2O)c1 (stereo not given),0,0,0,0,-54.0,4.9
COc1ccc(C(C)N2CC34C=CC(O3)C(C(=O)O)C4C2=O)cc1 (stereo not given),0,0,0,0,-64,0
c1ccc(NCCc2ccccn2)cc1,-,-,-,0,-,0
Cc1ccc(-c2nc3ncccc3o2)cc1NC(=O)c1ccc([N+](=O)[O-])o1,0,139.1,0,0,0,0
COCCCNC(=O)C[C@H]1C[C@H](C(=O)N(C(C)C)C(C)C)[C@@]2(C)c3[nH]c4cc(CCC(=O)N(C)C)ccc4c3CCN2C1=O,-,-,-,0,-,0
CCOC(=O)CNC(=O)CSc1ccc2nnc(-c3ccc(F)cc3)n2n1,0,0,0,0,0,0
C=CCN(C(=O)CSc1nc2ccsc2c(=O)n1Cc1ccc(C(=O)O)cc1)c1ccccc1,-,-,-,0,-,0
COc1cccc(C#Cc2c(CO)[nH]c3ccccc23)c1,-,-,0,0,-,0
CC(=O)Oc1ccc(/C=C(\NC(=O)c2cccc(Br)c2)C(=O)Nc2ccc(C(=O)O)cc2)cc1,-,0,0,0,0,0
CCCCNc1c(-c2ccc(SC(C)CC)cc2)nc2cnccn12 (stereo not given),-,-,48,0,-,0
COc1cccc(OC)c1C(=O)Nc1nnc(-c2cccs2)s1,0,0,0,0,0,0
Oc1ccc(-c2nccc(-c3cccs3)n2)cc1,0,0,70,0,0,4.8
Cc1cc(C)n2nc(C(=O)OCC(=O)Nc3ccc(F)cc3F)nc2n1,-,0,0,0,0,0
Cc1nc2ccc(NC(=O)c3sccc3C)cc2s1,0,61,0,0,0,0
O=C(O)CC(NNC(=O)c1ccccc1)C(=O)Nc1ccc([N+](=O)[O-])cc1 (stereo not given),0,0,0,0,0,8.4
Cc1ccc(CNC(=O)c2ccc3nc4[nH]c5ccccc5c4nc3c2)cc1,0,0,-,-,-76.1,-
CCOC(=O)CC1NCCc2c1[nH]c1ccc(OC)cc21 (stereo not given),0,58,0,0,0,0
COc1cc(/C=C2\CC/C(=C\c3cc(OC)c(OC)c(OC)c3)C2=O)cc(OC)c1OC,0,0,0,0,0,0
Cc1ccc(C2Nc3ccc4ccccc4c3C3=C2C(=O)CC(C)(C)C3)o1 (stereo not given),0,86,0,0,0,0
COc1ccc(N(CC(=O)Nc2ccc3c(c2)OCO3)S(=O)(=O)c2ccccc2)c(OC)c1,0,0,63,0,0,0
COc1cccc(OCc2ccc(Cn3nc(NC(=O)NCCc4ccc(OC)c(OC)c4)c4ccccc43)cc2)c1,-,-,-,0,-,-
Cc1ccc(NC(=O)Nc2ccc(C(=O)N3CCOCC3)cc2)cc1,0,0,0,0,0,0
SMILES,HSP90 refold inh,HSF-1 act,AHR act,FXN GAA850 act,HSF1 inhib,NR0B1 inh
COC(C[C@@H]1O[C@@H]1C(=O)COCc1ccccc1)OC,-,0,-,0,0,0
O=C(Nc1ccccn1)Nc1ccccc1[N+](=O)[O-],0,0,49,0,0,0
COc1cc(NC(=O)c2ccc([N+](=O)[O-])o2)ccc1NC(=O)c1ccco1,0,125,0,0,0,0
CC(C)c1ccc(C2NC(=O)c3ccccc3O2)cc1 (stereo not given),0,71,0,0,0,0
COC(=O)c1sccc1NC(=O)c1ccc(Cl)s1,0,0,0,0,0,0
O=C(O)c1cccc(NC2=C(n3nnc4ccccc43)C(=O)c3ccccc3C2=O)c1,0,0,0,0,0,0
O=c1cc(-c2ccccc2)c2ccc(O)cc2o1,-,0,0,0,-51.4,0
COc1cc(/C=C(\C#N)c2nc3ccccc3n2C)cc(OC)c1O,0,0,0,0,0,0
O=C(N/N=C/c1c(F)cccc1Cl)c1ccc(Cn2cc(Br)cn2)o1,0,0,49,0,0,0
